For 41 compounds, Potency results are on record in PubChem BioAssay (NCATS).

Results filed as inconclusive are left out. A call without a number means that no potency is given here. Values without a mark were called inactive. The source made the active and inactive calls. The call rests on the fitted dose curve; in most records, active means well fitted curve in the direction sought with a large enough effect; inconclusive means small, poorly fitted or top-dose-only effect, or another doubt; inactive means no such curve, though single readings can be large; an effect the other way counts as inactive or inconclusive.

The target of assay [1] is Aldehyde dehydrogenase, mitochondrial (Homo sapiens) (UniProt P05091). Briefly: qHTS for Inhibitors of the Aldehyde Dehydrogenase Family (ALDH2) Primary screen (AID 2061308). Further: nearly all actives have a fitted effect of over 55% in size. In general terms: Quantitative high-throughput screening tests each substance at several concentrations.
For assay [2], the target named is Retinaldehyde dehydrogenase 3 (Homo sapiens) (UniProt P47895). Briefly: qHTS for Inhibitors of the Aldehyde Dehydrogenase Family (ALDH1A3) Primary screen (AID 2061315).

As to `CC(=O)c1cccc(NC(=O)c2cnn3c(C)cc(C)nc23)c1`, the Potency entry in assay [1] and in assay [2] was “inactive” throughout.

Regarding `Cc1ccc(S(=O)(=O)Nc2cc(C(=O)Nc3nc(-c4ccccc4)cs3)ccn2)cc1`, the Potency result in assay [1] and in assay [2] was “inactive” in each case.

Turning to `COc1cccc(C2c3c(ncn(-c4ccc(C(C)(C)C)cc4)c3=N)Oc3ccc4ccccc4c32)c1` (configuration not stated), the Potency entry in assay [1] and in assay [2] was “inactive” throughout.

For `Cc1ccc(NS(=O)(=O)c2ccc3c(ccn3C)c2)cc1C`, the Potency entry in assay [1] and in assay [2] was “inactive” in each case.

Consider `CC(C)N1CCc2c(sc(NC(=O)C(F)F)c2-c2nc3ccccc3s2)C1`, for which the Potency entry in assay [1] and in assay [2] was “inactive” each time.

In the case of `N#Cc1nc(Nc2cc(F)cc(F)c2)c2ncn(CCN3CCCC3)c2n1`, the Potency result in assay [1] and in assay [2] was “inactive” throughout.

For `CCCCN(C)C(=O)Cn1nc(-c2ccc(C(F)(F)F)cc2)ccc1=O`, the Potency result in assay [1] and in assay [2] was “inactive” throughout.

As to `CC(C)(C)N[S+](=O)([O-])c1cccc(-c2nnc(SCc3ccc(C(=O)O)cc3)n2-c2ccc(F)cc2)c1`, the Potency result in assay [1] and in assay [2] was “inactive” throughout.

For `C=C(C)C(=O)O[C@H]1C[C@@](C)(O)C2(O)CCC(C)(/C=C3/OC(=O)C(COC)=C31)O2` (some centres not stated), the Potency entry in assay [1] and in assay [2] was “inactive” each time.

With `Cc1cc(C)nc(Nc2nnc(N3CCN(c4cccc(C(F)(F)F)c4)CC3)s2)c1`, the Potency result in assay [1] and in assay [2] was “inactive” each time.

Take `O=C(Nc1ccc(Cl)c(Cl)c1)Nc1ncc(-c2ccncc2)s1`: the Potency result in assay [1] and in assay [2] was “inactive” each time.

In the case of `COc1ccc(-c2nc3ccc(OC)cc3s2)cc1`, the Potency result in assay [1] and in assay [2] was “inactive” in each case.

As for `COc1ccccc1-c1nnc(SCC#CCOC(=O)c2ccc(F)cc2)o1`, the Potency result in assay [1] and in assay [2] was “inactive” throughout.

Consider `O=[N+]([O-])c1ccccc1-c1nc(NCc2ccc(-c3cccnc3)cc2)c2ccccc2n1`, for which the Potency result in assay [1] and in assay [2] was “inactive” throughout.

Regarding `O=C(Nc1ccc(Cl)c(Cl)c1)Nc1nnc(Br)s1`, the Potency entry in assay [1] and in assay [2] was “inactive” in each case.

As to `c1nc(NCCCN2CCCCC2)c2cc(-c3ccc4c(c3)OCO4)ccc2n1`, the Potency entry in assay [1] and in assay [2] was “inactive” in each case.

With `Cc1cc(-c2nnc3n2CCCCC3)c(C)n1-c1ccncc1`, the Potency entry in assay [1] and in assay [2] was “inactive” throughout.

Consider `Cc1cccc(NC(=O)c2cnn3c(C)cc(C)nc23)c1`, for which the Potency entry in assay [1] and in assay [2] was “inactive” in each case.

Turning to `Cc1ccc(S(=O)(=O)Nc2cncc(C(=O)Nc3nc(-c4ccccc4)cs3)c2)cc1`, the Potency entry in assay [1] and in assay [2] was “inactive” throughout.

Turning to `Oc1ccc(-c2ccccc2F)c2cccnc12`, the Potency result in assay [1] and in assay [2] was “inactive” throughout.

As for `O=C(Nc1ncc(Cc2ccc(C(F)(F)F)cc2)s1)c1cnc(-c2ccccc2)s1`, the Potency result in assay [1] and in assay [2] was “inactive” each time.

Turning to `COc1ccc(C(=O)Nc2ccc(-c3nc4ccccc4[nH]3)cc2)cc1OC`, the Potency result in assay [1] and in assay [2] was “inactive” in each case.

In the case of `CC(=O)Nc1sc2c(c1-c1ccc3c(c1)OCCO3)CCNC2`, the Potency result in assay [1] and in assay [2] was “inactive” throughout.

Take `O=C(Nc1ccc(Cl)c(C(F)(F)F)c1)Nc1cccc(-c2ccncc2)n1`: the Potency result in assay [1] and in assay [2] was “inactive” in each case.

`CCCCc1ccc(-c2ccc(=O)n(CC(=O)NCCc3ccccc3)n2)cc1`: the Potency entry in assay [1] and in assay [2] was “inactive” throughout.

For the compound `CN(C)c1ccc(C2N=C(Nc3nc4ccccc4o3)NC3=C2C(=O)CCC3)cc1` (configuration not stated), the Potency entry in assay [1] and in assay [2] was “inactive” each time.

In the case of `Cc1cc(NS(=O)(=O)c2ccc(NC(=O)Cc3ccc(Cl)c(C(F)(F)F)c3)cc2)no1`, the Potency result in assay [1] and in assay [2] was “inactive” throughout.

`COc1ccc(C(=O)N(Cc2cccs2)Cc2cccs2)c(O)c1`: the Potency entry in assay [1] and in assay [2] was “inactive” in each case.

For the compound `N#Cc1cccc(-c2ccc(NC(=O)c3cccs3)cn2)c1`, the Potency entry in assay [1] and in assay [2] was “inactive” in each case.

With `Cc1ccc(NC(=O)Nc2nnc(-c3ccncc3)s2)cc1C`, the Potency result in assay [1] and in assay [2] was “inactive” throughout.

Turning to `CCN(CCc1cn(C)cn1)c1ncnc2ccc(-c3ccc4c(c3)OCO4)cc12`, the Potency entry in assay [1] and in assay [2] was “inactive” in each case.

Take `O=C(Nc1ccc2ccccc2c1)Nc1cccc(-c2ccncc2)n1`: the Potency result in assay [1] and in assay [2] was “inactive” throughout.

For the compound `Cc1cc2c(s1)c1cnn(Cc3cccc(C)c3F)c(=O)c1n2C`, the Potency result in assay [1] and in assay [2] was “inactive” throughout.

Consider `N#Cc1ccccc1Nc1ncc(-c2cccc3ccccc23)o1`, for which the Potency entry in assay [1] and in assay [2] was “inactive” throughout.

With `NC(=O)C1CCN(c2nc(-c3ccc(C(F)(F)F)cc3)cs2)CC1`, the Potency result in assay [1] and in assay [2] was “inactive” in each case.

As for `O=C1CCCC2=C1C(c1[nH]ncc1Cl)NC(=NCCc1ccc(O)cc1)N2` (configuration not stated), the Potency entry in assay [1] and in assay [2] was “inactive” throughout.

Consider `Cc1cccc(CNc2ncnc3ccc(-c4ccccc4Cl)cc23)c1`, for which the Potency entry in assay [1] and in assay [2] was “inactive” each time.

With `N#Cc1ccccc1S(=O)(=O)N1CCN(S(=O)(=O)c2ccc3c(c2)OCCO3)CC1`, the Potency entry in assay [1] and in assay [2] was “inactive” in each case.

For `CSc1ccccc1-c1ccc(Nc2nc(-c3ccncc3)nc3ccccc23)cc1F`, the Potency result in assay [1] and in assay [2] was “inactive” each time.

In the case of `N[C@@H](Cc1ccc(O[S+](=O)([O-])c2cccc3cccnc23)cc1)C(=O)N1CCN(c2ccccc2)CC1`, the Potency result in assay [1] and in assay [2] was “inactive” each time.

As for `COC1CC(O[C@H]2CC[C@]3(C)C4CC[C@]5(C)C(C6=CC(=O)OC6)=CCC56OC46CC[C@@H]3C2)OC(C)C1O[C@@H]1O[C@H](CO[C@@H]2O[C@H](CO)[C@@H](O)[C@H](O)[C@H]2O)[C@@H](O)[C@H](O)[C@H]1O` (some centres not stated), the Potency result in assay [1] and in assay [2] was “inactive” throughout.
